The record followed here is PubChem BioAssay.

Each structure is given as a SMILES string. Inconclusive results are not listed. For part of these data: Measured potencies and affinities stand elsewhere. Activity calls are given as the source filed them.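 How the source made its calls, unless noted: active means thallium flux through the channel raised or lowered by more than 3 SD from vehicle-only wells, actives on both sides; inactive means the rest.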

For assay [1], the system named is Neuropilin-2 / VEGF-C interaction (human). Nature of the assay: small molecules blocking Neuropilin-2/VEGF-C interaction – biochemical, microplate binding format, z-score (AID 743281; call rule not given here). The settings on record: microplate NRP2/VEGF-C binding assay; stronger effect = lower value.
The test system of assay [2] is F380Y/beta1. Nature of the assay: BK channel mutant inhibitors and activators – cell-based, U2OS BacMam, thallium flux, beta subunits, selectivity assay, profiling panel (AID 1259406).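 Further: initial slope of Thallos dye fluorescence rise after thallium is added; log ratio against the mean of 0.3% DMSO vehicle wells on the same plate.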 The settings on record: U2OS BacMam BK variants, at 30 µM.
The test system of assay [3] is F380Y/beta4. The description is as above. The settings on record: U2OS BacMam BK variants, at 30 µM.
Assay [4] relates to R275C/beta4. Described as above. The settings on record: U2OS BacMam BK variants, at 30 µM.
Assay [5] deals with R275C/Slo1WT/beta2. The description is as above. The settings on record: U2OS BacMam BK variants, at 30 µM.
Assay [6] is described as follows: viability loss in pontine glioma line – cell-based, JHH-DIPG-1, MIPE4.0, CellTiter-Glo, qHTS, dose response (AID 1347062; cut-off not given, nearly all actives have AC50 up to about 27 µM). The following applies: JHH-DIPG-1 viability, CellTiter-Glo ATP luminescence. For orientation: Cellular ATP, detected with luciferase, serves as a proxy for viable cell number.
The nature of assay [7]: growth inhibition of DIPG cells – cell-based, MIPE4.0 library, CellTiter-Glo luminescence, qHTS (AID 1347066; cut-off not given, nearly all actives have AC50 up to about 30 µM;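 further: cells exposed to compound for 48 hours before readout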). The settings on record: SU-DIPG-VI viability, CellTiter-Glo ATP luminescence.
The nature of assay [8]: blockers of polyQ-driven CASP3 activation – cell-based (AID 1583). The following applies: polyglutamine-induced caspase-3 activation, cell assay; stronger effect = higher value;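 tested at 10 µM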.
Assay [9] can be described thus: yeast 75Q aggregation reduction – 75Q-TubU reporter (AID 1593). The settings on record: Yeast 75Q polyglutamine aggregation reporter.
The nature of assay [10]: restoration of touch response, mutant HTT neurons – whole organism, C. elegans mechanosensory neurons, N-terminal huntingtin (AID 1599). The following applies: C. elegans polyQ-huntingtin mechanosensory neurons, stronger effect = higher value.
A short description of assay [11]: blockers of cytochrome c efflux from mitochondria – biochemical, purified mitochondria (AID 1603).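 Further: mouse liver mitochondria challenged with calcium chloride; signal normalized to the plate average as 100%.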 The following applies: stronger effect = lower value.
Assay [12] in a line: polyglutamine aggregate formation blockers (AID 1604). The settings on record: polyglutamine-induced protein aggregation inhibition assay; stronger effect = higher value; tested at 2.5 µM.
Assay [13] is described as follows: glutamate transport activators, MN-1 cells, MN-1 cell line (AID 1612).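 Further: tested at 1 µM final; 0% = mean of DMSO vehicle wells on each plate; positive means more glutamate uptake than control and negative means less.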 The settings on record: MN-1 motor neuron cells, stronger effect = higher value.
Assay [14] can be described thus: 75Q-TubH aggregate inhibition, S. cerevisiae, yeast (AID 1616). The settings on record: S. cerevisiae 75Q-TubH polyglutamine aggregation suppression; stronger effect = higher value.
Assay [15] in a line: compounds altering viability of human ES cells (AID 493140; call rule not given here;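 further: cells exposed to compounds for four days before counting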). The following applies: human embryonic stem cell survival screen; stronger effect = higher value.
The nature of assay [16]: compounds altering circadian rhythm period length – cell-based, LOPAC library, luminescence reporter (AID 2774; call rule not given here;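 further: values are relative to mean of DMSO wells on each plate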). The settings on record: circadian reporter cells, at 7 µM, actives lie on both sides.
Assay [17] concerns Hepatitis C virus NS3 helicase. Nature of the assay: blockers of NS3h binding to ssDNA – biochemical, fluorescence polarization, LOPAC1280 library, primary screen (AID 687035; in the data active means inhibition above about 37%). The following applies: Purified HCV NS3 helicase, Cy5-dT15 ssDNA binding fluorescence polarization; stronger effect = higher value; concentration not given here.
The nature of assay [18]: compounds altering Cy5-DNA-NS3h complex signal – biochemical, LOPAC1280, artefact control for HCV NS3 helicase inhibitor project (AID 687037; call rule not given here). The settings on record: Cy5-DNA-NS3h complex fluorescence interference counterscreen. (In general: Counterscreens check selectivity or assay interference.)
Assay [19] in a line: blockers of cellular phospholipid synthesis – cell-based, LOPAC library, screen 4, primary screen (AID 1347384; call rule not given here). The following applies: animal cells, phospholipid biosynthesis inhibition screen; at 10 µM.
A short description of assay [20]: compounds altering HSF1 focus formation in cells – imaging, Selleck Cancer Library (AID 1347162; in the data active means plate-normalised HSF1 focus index below about 0.46). The following applies: human cells, HSF1 nuclear foci imaging, at 10 µM; SSMD: measured here: HSF1 foci SSMD mean; cell count: measured here: cell number; plate-normalised HSF1 focus index: stronger effect = lower value.

In the case of `CCCCC(=O)N(Cc1ccc(-c2ccccc2-c2nn[nH]n2)cc1)[C@H](C(=O)O)C(C)C`, the z-score in assay [1] was -0.0697 (inactive). Further, the log fold change Tl+ flux in assay [2] is -0.0013 (inactive); in assay [3] it was -0.00671 (inactive); in assay [4], 0.0104 (inactive); in assay [5], 0.0346 (inactive).
For the compound `CC[C@H]1OC(=O)[C@H](C)[C@@H](O[C@H]2C[C@@](C)(OC)[C@@H](O)[C@H](C)O2)[C@H](C)[C@@H](O[C@@H]2O[C@H](C)C[C@H](N(C)C)[C@H]2O)[C@](C)(OC)C[C@@H](C)C(=O)[C@H](C)[C@@H](O)[C@]1(C)O`, the z-score in assay [1] is -0.251 (inactive). Moreover, the outcome in assay [6] and in [7] was inactive. The log fold change Tl+ flux is 0.0264 (inactive) in assay [2], 0.00789 (inactive) in [3], -0.0137 (inactive) in assay [4] and -0.00092 (inactive) in assay [5].
In general, inhibition refers to the relative decrease from the control value, in per cent. As to `CC(C(=O)O)c1ccc(-c2ccccc2)c(F)c1` (configuration not stated), the inhibition in assay [8] is 20.8%. Besides, the score in assay [9] worked out at 0. The compound also returned a rescue above control in [10] of 19. Moreover, in [11], the cytochrome c release ratio is 0.68. Further, in [12], the inhibition of aggregation came to 29%. In [13], the glutamate uptake change was found to be 14.1%. Besides, in [14], the aggregation suppression score worked out at 0.00404. Besides, the survival in assay [15] was 4.67 (inactive). Further, the z-score in assay [1] is -0.82 (inactive). Further, the compound was called inactive in assay [6] and in assay [7]. Further, the log fold change Tl+ flux in assay [2] was 0.0374 (inactive); in assay [3], 0.0328 (inactive); in assay [4] it was 0.0279 (inactive); in assay [5], 0.0126 (inactive).
Consider `C[N+]1(C)CCCC(OC(=O)C(O)(c2ccccc2)c2ccccc2)C1` (configuration not stated), for which, in assay [8], the inhibition was -22.1%. Besides, the score in assay [9] turned out to be 1.26. The compound further yielded a rescue above control in assay [10] of -3.59. In assay [11], the cytochrome c release ratio was 1.17. Moreover, in assay [12], the inhibition of aggregation amounted to 55%. Besides, the glutamate uptake change in assay [13] is -13.3%. Further, in assay [14], the aggregation suppression score worked out at 1.44. In addition, the survival in assay [15] was 8 (inactive). Moreover, the log fold change Tl+ flux in assay [2] was -0.0251 (inactive); in [3], 0.0149 (inactive); in assay [4], 0.0435 (inactive); in [5], 0.0306 (inactive).
On to `CNCCC(Oc1ccc(C(F)(F)F)cc1)c1ccccc1` (configuration not stated), for which, in [16], the period change was -0.16 h (inactive). For the same compound, in assay [15], the survival is 3.58 (inactive). In [17], the inhibition is -3% (inactive). The fluorescence ratio (interference) in [18] was 1 (inactive). For the same compound, in assay [19], the compound was classed as inactive. Also, the log fold change Tl+ flux was 0.157 (active) in assay [2], 0.225 (active) in assay [3], 0.301 (active) in [4] and 0.0335 (inactive) in assay [5].
For `CCc1ccc(CCOc2ccc(CC3SC(=O)NC3=O)cc2)nc1` (configuration not stated), the z-score in assay [1] was 0.637 (inactive). The result in assay [6] and in assay [7] was inactive. The same compound showed an SSMD in [20] of -1.24. This compound also gave a cell count in assay [20] of 7530. Further, the plate-normalised HSF1 focus index in assay [20] was 0.926 (inactive). Also, the log fold change Tl+ flux in [2] was 0.0033 (inactive); in [3], 0.017 (inactive); in [4], -0.028 (inactive); in [5] it was -0.0116 (inactive).
Turning to `O=c1ccc2ccc(O)c(O)c2o1`, the period change in [16] was 0.03 h (inactive). Also, the inhibition in assay [17] is 0% (inactive). In assay [18], the fluorescence ratio (interference) is 1.1 (inactive). The result in [6] and in [19] was inactive.
Regarding `Nc1ncnc2c1ncn2[C@@H]1O[C@H](CO)[C@@H](O)[C@@H]1O`, the inhibition in assay [8] came out at 13.4%. Moreover, the score in assay [9] came out at 1.04. In assay [10], the rescue above control is -14.3. For the same compound, the cytochrome c release ratio in assay [11] turned out to be 1.16. Also, in assay [12], the inhibition of aggregation amounted to 56.1%. In addition, the glutamate uptake change in assay [13] came out at 13.7%. The aggregation suppression score in [14] worked out at 0.666. Besides, the log fold change Tl+ flux is 0.0507 (inactive) in assay [2], 0.0319 (inactive) in [3], 0.00861 (inactive) in assay [4] and 0.0175 (inactive) in assay [5].
Regarding `COc1ccc(/C=C/C(=O)Nc2ccccc2C(=O)O)cc1OC`, in assay [16], the period change is -0.165 h (inactive). In addition, in assay [17], the inhibition was 1% (inactive). Further, the fluorescence ratio (interference) in assay [18] was 1 (inactive). In assay [1], the z-score was 0.915 (inactive). Further, in assay [19], the call was inactive. Besides, the log fold change Tl+ flux in [2] is -0.00383 (inactive); in [3], -0.0244 (inactive); in [4] it was -0.0078 (inactive); in assay [5], 0.0419 (inactive).
`COC(=O)[C@H](c1ccccc1Cl)N1CCc2sccc2C1`: in [8], the inhibition is 62%. Moreover, the score in [9] was determined as 1.18. Moreover, the rescue above control in assay [10] was found to be 1.25. The cytochrome c release ratio in assay [11] amounted to 0.98. For the same compound, the inhibition of aggregation in [12] stood at 77.8%. In addition, the glutamate uptake change in assay [13] is -7.57%. In assay [14], this compound came in with an aggregation suppression score of 1.88. Besides, the compound was classed as inactive in [6] and in [7]. Also, the log fold change Tl+ flux in assay [2] is 0.0174 (inactive); in [3], 0.0282 (inactive); in assay [4], -0.038 (inactive); in [5] it was -0.0324 (inactive).
Take `CN(C)c1nc(N(C)C)nc(N(C)C)n1`: the inhibition in [8] is -2.79%; in assay [17], 0% (inactive). This compound came in with a score in [9] of 1.33. This compound also yielded a rescue above control in [10] of 6.66. The cytochrome c release ratio in assay [11] was 1.53. The inhibition of aggregation in assay [12] turned out to be 78.1%. The glutamate uptake change in assay [13] stood at 20.9%. Moreover, the aggregation suppression score in assay [14] was 1.21. Further, the period change in assay [16] was -0.095 h (inactive). Also, in assay [15], the survival was 2.92 (inactive). The fluorescence ratio (interference) in [18] is 0.9 (inactive). For the same compound, the result in [6] and in [19] was inactive. The same compound came in with an SSMD in assay [20] of 0.836. Besides, the cell count in [20] was determined as 7300. The plate-normalised HSF1 focus index in assay [20] is 1.03 (inactive). Also, the log fold change Tl+ flux was 0.0385 (inactive) in assay [2], 0.0174 (inactive) in [3], -0.000902 (inactive) in assay [4] and 0.0129 (inactive) in assay [5].
Take `CC(C)NCC(O)COc1ccc(CC(N)=O)cc1` (configuration not stated): the inhibition is 16.6% in [8] and -1% (inactive) in assay [17]. Besides, in [9], the score came out at 1.42. The rescue above control in assay [10] is -0.75. In assay [11], the cytochrome c release ratio was 0.86. Further, in assay [12], the inhibition of aggregation was -11.1%. Moreover, the glutamate uptake change in assay [13] was -9.65%. The aggregation suppression score in assay [14] came out at 1.39. Further, the period change in assay [16] is 0.015 h (inactive). Moreover, the survival in assay [15] is 4.33 (inactive). Further, the fluorescence ratio (interference) in assay [18] was 0.9 (inactive). For the same compound, in [19], the outcome was inactive. The log fold change Tl+ flux was 0.000846 (inactive) in assay [2], 0.0375 (inactive) in [3], 0.0424 (inactive) in assay [4] and 0.0165 (inactive) in assay [5].
